Screening results as filed in PubChem BioAssay.
An excerpt weighted towards active compounds, which were near 7.9% of everything screened.
MCF10A rereplic = DNA re-replication induction in MCF 10a cells. MCF 10A DNA re-replication, Hoechst nuclear intensity, 48 h. Potency, µM (series often up to 46.1 µM), actives largely listed as activators. 350,000 compounds, 2.9% hits; further: nearly all actives have a fitted effect of over 50% in size
HT1080 IDH1KD tx = HT-1080 IDH1 knockdown cell toxicity (counter line); 360,000 compounds, 2% hits; Potency, µM (series often up to 46.1 µM), usual class: cytotoxic; HT-1080 IDH1 knockdown viability, ATP luminescence, 48 h
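Assay cells: HT-1080 with IDH1 knockdown, 750 per well, RPMI/5% FBS. Exposure: 48 h at 37 °C following 2 h pre-incubation. Read: CellTiter-Glo luminescence; fitted concentration-response, curve class assigned.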
SW480 rerep = DNA re-replication induction in SW480 cells; AID 624297; Potency, µM (highest dose often 46.1 µM), usual class: activators; SW480 DNA re-replication, Hoechst DNA content imaging, 48 h; 340,000 compounds, 1.8% hits; further: nearly all actives have a fitted effect of over 55% in size
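Compounds, transferred as 23 nL by pin tool, were incubated with cells for 48 hr; DNA content per nucleus was then quantified by Hoechst staining and fluorescence plate imaging.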
KB-3-1 cytotox = kills parental KB-3-1 adenocarcinoma cells; KB-3-1 viability, CellTiter-Glo ATP luminescence, 72 h; Potency, µM (top dose mostly 46.1 µM), actives largely listed as cytotoxic; 400,000 compounds, 1.4% hits; AID 1347075; further: nearly all actives have a fitted effect of over 60% in size
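KB-3-1 cells, DMEM (no phenol red) + 10% FBS; compound by pin transfer, 72 h, 37 °C. Readout: CellTiter-Glo luminescence after 10 min. Data normalized, curve-fitted.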
KB-V1 cytotox = KB-V1 MDR subline cytotoxicity. Potency, µM (titrated, usually from 46.1 µM), hits mostly cytotoxic. 400,000 compounds, 3.4% hits. KB-V1 MDR cells viability, CellTiter-Glo, 72 h; further: nearly all actives have a fitted effect of over 60% in size
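KB-V1 MDR subline cells in DMEM (phenol-red free, 10% FBS) exposed to compounds in qHTS concentration series for 72 h at 37 degrees C. Viability read by CellTiter-Glo luminescence; concentration-effect curves fitted after normalization and correction.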
HT1080NT lethal = kills 2HG-producing HT-1080-NT fibrosarcoma cells; HT-1080-NT fibrosarcoma viability, CellTiter-Glo ATP luminescence, 48 h; Potency, µM (doses to about 46.1 µM), hits mostly cytotoxic; 360,000 compounds, 1.6% hits;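 further: NT is the 2HG producing partner of a matched IDH1 knockdown line; nearly all actives have a fitted effect of over 55% in size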
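Read-out is CellTiter-Glo luminescence after 10 minutes at room temperature, following 48 hours' compound treatment of HT-1080-NT cells (750 cells/well, RPMI, 5% FBS, 37 degrees C).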
Hits are given with their value; – = inactive; ? = inconclusive; · = no result shown; ! = a repeat was not active; [ ] = remark or other dose. The call rests on the fitted dose curve; in most records, active means well fitted curve in the direction sought with a large enough effect; inconclusive means small, poorly fitted or top-dose-only effect, or another doubt; inactive means no such curve, though single readings can be large; an effect the other way counts as inactive or inconclusive.

SMILES | MCF10A rereplic | HT1080 IDH1KD tx | SW480 rerep | KB-3-1 cytotox | KB-V1 cytotox | HT1080NT lethal
O=C(CCC(=O)N1CCCCCC1)Nc1ccc([N+](=O)[O-])cc1 | – | ? | – | – | – | 6.51µM
C/C=C1\NC(=O)[C@H](C)NC(=O)[C@@H](NC(=O)[C@H](Cc2ccc(O)cc2)NC(=O)[C@@H](NC(=O)/C(C)=C/C)C(C)C)[C@@H](C)OC(=O)[C@H](CC(C)C)NC(=O)[C@@H](CCC(=O)O)NC1=O | · | – | · | – | – | –
O=C(c1ccc(C(F)(F)F)cc1)N1CCN(c2ccc(N3CCOCC3)nn2)CC1 | – | – | – | – | 16µM | –
CC/C(=N\Nc1ccnc2cc(Cl)ccc12)c1ccc(O)cc1 | ? | 16µM | ? | ? | – | 18µM
CCNC(=S)N/N=C/c1cccc(C)c1 | – | – | – | – | – | –
CCOc1ccc(/C=C2\C(=O)c3ccccc3OC2c2ccccc2)cc1 (centres undefined) | 5.17µM | – | ? | ? | 16.4µM | –
O=C(Nc1ccccc1)[C@@H]1CC=C[C@@H]2CCN(Cc3ccc(Cl)c(Cl)c3)C(=O)[C@@H]21 | – | ? | – | – | 21µM! | ?
CN(C)C(=O)CSc1ccccc1C(=O)OCC(=O)NC1CC1 | – | – | – | – | – | –
COC(=O)CN1C(C(=O)c2ccccc2)=C(OC(=O)c2ccccc2)c2ccccc2S1(=O)=O | · | · | · | – | – | ·
CCCc1c(NC(=O)Nc2ccc(F)cc2)cnn1-c1ccc(Cl)cc1 | ? | – | ? | 9.2µM | ? | –
Cc1nc2c(sc3nc(N4CCOCC4)c4c(c32)CC(C)(C)OC4)c(-c2ccc(Cl)cc2)c1C(=O)O | 0.46µM | – | 5.2µM | ? | – | –
NC(=S)N/N=C/c1ccc(C23CC4CC(CC(C4)C2)C3)cc1 | ? | ? | 7.3µM | ? | – | ?
Cn1c(=O)n(C)c2cc(NS(=O)(=O)c3ccc(C(C)(C)C)cc3)c(NCc3ccccc3)cc21 | · | · | · | ? | – | ·
COC(=O)c1ccc(-n2c(C)cc(C(=O)CSc3ccc(NC(C)=O)cc3)c2C)cc1 | ? | – | – | – | ? | –
COc1ccc(-n2cc(-c3ccccc3)nc2SCC(=O)Nc2ccccc2)cc1Cl | · | · | · | – | – | ·
Brc1ccccc1/C=N/Nc1ccc2ccccc2n1 | 16µM | – | – | – | – | ?
O=c1c2cnn(-c3ccccc3)c2nc(-c2ccco2)n1-c1ccccc1 | ? | – | – | 14.6µM | 5.17µM | –
O=C(O)c1c(-c2ccccc2)cnc2ccccc12 | · | – | · | – | – | –
COc1ccccc1-n1c(SCC(=O)Nc2ccccc2C)nc(O)cc1=O | – | – | – | – | – | –
O=C1CN(C(=O)c2ccc(S(=O)(=O)N3CCCCC3)cc2)C(c2ccc(F)cc2)c2cc(F)ccc2N1 (centres undefined) | · | · | · | – | – | ·
COc1cc(OC)cc(-c2cc3nc(C)c(CCC(=O)NC(C)CCc4ccco4)c(C)n3n2)c1 (centres undefined) | ? | – | – | – | – | –
CNC(=O)c1sc(N2N=C3/C(=C\c4ccccc4)CCCC3C2c2ccccc2)nc1C (centres undefined) | ? | – | 8.2µM | · | · | –
C[C@H]1CN([C@@H](C)CO)C(=O)c2cc(Br)cnc2O[C@H]1CN(C)C(=O)c1ccccn1 | · | – | · | – | – | –
CC1=Nc2ccccc2N=C(NC(=O)CSc2nnnn2-c2ccccc2)C1c1ccccc1 (centres undefined) | – | –[9.24 µM] | – | – | 13µM | –
O=Cc1[nH]c2ccccc2c1N(C(=O)CCl)c1ccccc1 | ? | 23µM | – | – | – | 16µM
SMILES | MCF10A rereplic | HT1080 IDH1KD tx | SW480 rerep | KB-3-1 cytotox | KB-V1 cytotox | HT1080NT lethal
Cc1ccc(C2=NN=C(NC(=O)CSc3nnc4c5ccccc5n(C)c4n3)SC2)cc1 | – | 29.1µM | ? | ? | ? | ?
C=CCn1c(SCC(=O)Nc2cccnc2Cl)nnc1-c1ccc(Cl)cc1 | – | – | – | – | 5.2µM | –
CCOC(=O)CSc1c(-c2ccc(Cl)cc2)[nH]c2ccccc12 | ? | – | – | – | – | ?
Nc1nc(-c2ccccc2)c(N=Nc2ccccc2Cl)s1 | ? | 18µM | – | ? | – | ?
CCc1nnc(SC(CC)C(=O)Nc2cc(C)ccc2C)c2cc3occc3n12 (centres undefined) | · | · | · | – | – | ·
CS(=O)(=O)c1ccc2nc(NC(=O)c3ccc(NS(=O)(=O)c4ccc(F)c(F)c4)cc3)sc2c1 | ? | – | – | – | – | –
CCOC(=O)[C@]12CCCC=C1N(Cc1ccc3c(c1)OCO3)C(=O)[C@H](CC(=O)NCc1ccc(C)o1)C2 | · | – | · | – | – | –
CC(C)(CO)C(O)C(=O)NCCCC(=O)O (centres undefined) | – | · | – | · | · | ·
CN(C)S(=O)(=O)c1ccc(C(=O)N2CCN(S(=O)(=O)c3ccc4c(c3)OCCO4)CC2)cc1 | – | – | – | – | – | –
Cc1cccc(N2CCC(N3CCN(C4CCCCC4)C(CCO)C3)CC2)c1C (centres undefined) | 16.4µM | – | – | – | – | –
COc1ccc(-c2ccc(C(=O)NCc3ccc(N4CCN(C)CC4)cc3)c3occc23)c(C)c1 | · | ? | · | ? | – | 23µM
COCCNC(=O)c1ccc(-n2c(SCc3cc(F)ccc3F)nc3ccccc3c2=O)cc1 | – | – | – | ? | 5.8µM | –
Cc1ccc(Cl)cc1NC(=O)CN1C(=O)c2ccccc2Sc2ncccc21 | · | · | · | – | – | ·
COc1ccc(-c2nc(-c3ccc(O)cc3O)cs2)cc1OC | 21µM | ? | ? | – | ? | ?
COc1ccc(-c2cc(C(F)(F)F)c(C#N)c(SCC(=O)Nc3cccc(C)c3)n2)cc1 | · | · | · | – | ? | ·
COc1cc2c(cc1NC(=O)CSc1ccc(C)cc1)oc1ccccc12 | ? | – | – | – | – | –
COc1ccc(-c2nc(CCl)cs2)cc1 | ? | – | – | – | – | –
CCc1ccc(NC(=O)Cn2c(=O)n(CCCC(=O)NCc3ccccc3OC)c(=O)c3ccccc32)cc1 | · | · | · | – | ? | ·
COc1cccc(C(C)(O)c2nc(-c3ccc(S(C)(=O)=O)cc3)cs2)c1 (centres undefined) | · | – | · | 18.4µM | 16.4µM | –
Cc1ccc(C(=O)NCc2ccc(N3CCN(C)CC3)cc2)cc1C | 1.6µM | – | – | – | ? | –
COc1ccc(-n2nc([N+](=O)[O-])c(=NCCc3ccc(OC)c(OC)c3)n2O)cc1 | – | – | – | – | 2.59µM | –
Cn1cnnc1SCC(=O)NNC(=O)COc1ccc(Cl)cc1 | 0.58µM | – | – | – | ? | –
Cc1cc(C)nc(SCC(=O)c2ccc3c(c2)OCCO3)n1 | 15µM | – | – | – | ? | –
